# Screens as filed in PubChem BioAssay.
# An excerpt weighted towards active compounds, which were near 3.3% of everything screened.
# SMARCA2 act – increases SMARCA2 function in MMTV reporter cells | MG213 cells, MMTV-luciferase reporter, dexamethasone, overnight | activation, % at 9.1 µM | 1% of 370,000 active | AID 652017; in the data active means activation above about 7.8%;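 further: 0% = vehicle wells and 100% = reference activator wells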
# esBAF inh – inhibitors of esBAF chromatin remodeling in mouse ES cells; Bmi1-luciferase knock-in reporter, 24 h; 100% = twice the neutral-well signal; AID 602393; reporter increase, % at 12.5 µM; 2% of 350,000 active; in the data active means activation above about 40%;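 further: 0% = median of the plate's neutral control wells and 100% = double that signal; a rise in the Bmi1 reporter signal indicates esBAF inhibition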
# Jurkat NFkB inh – lowers PMA/ionomycin-induced NF-kB signal in Jurkat cells. PMA/ionomycin-induced NF-kB luciferase reporter, luminescence. inhibition, % at 4 µM. 0.53% of 330,000 active. AID 435003; in the data active means inhibition above about 50%
# 697 NFkB inh – lowers PMA/ionomycin-induced NF-kB signal in 697 B cells | 697 B-cell NF-kB luciferase reporter, 16 h | inhibition, % at 4 µM | 0.33% of 330,000 active; in the data active means inhibition above about 35%
# Gli-Sufu block – blocks Gli-Sufu signaling in a luciferase reporter; Sufu-KO-LIGHT fibroblasts, Gli luciferase reporter luminescence; inhibition, % at 5 µM; 0.74% of 340,000 active;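 active means inhibition above about 55%, limit read from the data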;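 further: 0% = DMSO-treated cells and 100% = wells with medium but no cells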
# Active calls of the source: *; ? = inconclusive; . = no result given.
SMILES,SMARCA2 act,esBAF inh,Jurkat NFkB inh,697 NFkB inh,Gli-Sufu block
CCN(CC)S(=O)(=O)c1ccc(Oc2ccccc2)c(N)c1,-2,.,12,-1,-4
CC(=O)Nc1cccc2c1Cc1cc([N+](=O)[O-])ccc1-2,1,.,.,.,11
COCCNC(=O)[C@@H]1[C@@H](CO)[C@@H]2Cn3c(ccc(-c4ccccc4F)c3=O)[C@@H]2N1C(=O)C1CCCC1,.,-5,.,.,.
COc1ccccc1Cc1c(-c2ccc(C)cc2)nc2ccc(Cl)cn12,4,63*,.,.,.
CC(C)(C)C(=O)OCc1nc(-c2ccc(F)cc2)cs1,7.9*,?,-20,-32,-7
C[C@@H]1CN([C@@H](C)CO)C(=O)Cc2cc(NC(=O)CCCN(C)C)ccc2O[C@H]1CN(C)Cc1ccc(Oc2ccccc2)cc1,.,3,.,.,.
CCN=C1NN=C(c2cc(C)n(CCc3ccccc3)c2C)CS1,-2,.,.,.,-6
O=C(c1cc(-c2ccccc2)on1)N1CCCCCC1,5,55*,-103,-134,-83
CCCNC(=O)Nc1ccc2c(c1)OC[C@@H](C)N(Cc1ccc(-c3ccccn3)cc1)C[C@H](C)[C@@H](OC)CN(C)C2=O,.,4,.,.,.
CC(C)CC#Cc1ccc2c(c1)O[C@@H](CN(C)CC1CCOCC1)[C@@H](C)CN([C@@H](C)CO)S2(=O)=O,.,-7,.,.,.
C[C@H](CO)N1C[C@H](C)[C@@H](CN(C)S(C)(=O)=O)OCCCC[C@H](C)Oc2ccc(NC(=O)c3ccccc3)cc2C1=O,.,-3,.,.,.
O=C(O)COn1c(-c2ccccc2)nc2ccc(Cl)cc21,-2,.,-43,-49,-18
O=C(N/N=C/c1sc(N2CCOCC2)nc1-c1ccccc1)c1ccccc1Cl,3,6,35,27,0
O=C(CSc1ccccn1)Nc1ccc2c(c1)OCO2,2,.,-27,-7,-9
C[C@@H]1CN([C@@H](C)CO)C(=O)c2cccc(NC(=O)c3ccc(-c4nccs4)cc3)c2O[C@H]1CN(C)S(=O)(=O)c1ccc(F)cc1,.,1,.,.,.
COCCNC(=O)C[C@H]1CC[C@H]2[C@H](COc3ccc(NC(C)=O)cc3C(=O)N2C)O1,.,-4,.,.,.
Cc1ccc(C(=O)C(c2ccccc2)N2Cc3ccccc3C2=N)cc1 (configuration not stated),.,.,2,-20,56*
O=C(NC1CCCC1)c1cc(-c2cccs2)on1,1,4,-139,-84,-72
C[C@@H]1CN([C@H](C)CO)C(=O)c2cc(NC(=O)CCC(F)(F)F)ccc2O[C@@H](C)CCCCO[C@@H]1CN(C)C,.,2,.,.,.
O=C(Nc1ccccc1)Nc1ccc2c(c1)[C@H]1C[C@@H](CC(=O)N3CCOCC3)O[C@@H](CO)[C@H]1O2,.,-3,.,.,.
CCC1CCCCN1C(=O)CSc1nnc(-c2cccc(Cl)c2)o1 (configuration not stated),3,50*,-28,-17,-43
Cc1c(CC(=O)NC(C)C)c(=O)oc2cc3c(cc12)CCC(C)(C)O3,6,49*,-27,-58,-40
O=C(C[C@H]1CC[C@H](NS(=O)(=O)c2cccc(F)c2)[C@@H](CO)O1)NCc1ccc2c(c1)OCO2,.,3,.,.,.
O=[N+]([O-])c1cccc(C=NN2CCCCCC2)c1,1,79*,.,.,-68
NC(=S)n1[nH]c(-c2ccc([N+](=O)[O-])cc2)c(N=Nc2ccc(Cl)cc2)c1=O,.,-12,.,.,60*
SMILES,SMARCA2 act,esBAF inh,Jurkat NFkB inh,697 NFkB inh,Gli-Sufu block
Brc1ccc(C2=NC(Cc3ccccc3)CO2)cc1 (configuration not stated),3,68*,-96,-99,-47
CN(C(=O)c1cccc(COc2ccc(Cl)cc2Cl)c1)c1ccccc1,2,72*,.,.,-113
O=C(NCC[C@@H]1CC[C@@H](NC(=O)c2ccc3c(c2)OCO3)[C@H](CO)O1)Nc1cc(F)ccc1F,.,10,.,.,.
O=c1[nH]c(SCCOc2ccccc2F)nc2ccccc12,-1,.,-22,5,-16
COc1cccc(OCCCCSc2ncccn2)c1,1,55*,-29,-13,-1
CCCCCCN1C=CC(=C2C(=O)c3ccccc3C2=O)C=C1,8,-79,-138,-125,1
COc1ccc(CC(=O)Nc2ccc(-c3csc(C)n3)cc2)cc1,-2,5,2,-3,-26
C[C@H](CO)N1C[C@H](C)[C@@H](CN(C)Cc2ccc(Cl)c(Cl)c2)OCCCC[C@H](C)Oc2ccc(NC(=O)Nc3cccc4ccccc34)cc2C1=O,.,-18,.,.,.
COc1cccc(CNC(=O)CCl)c1,-2,.,11,0,7
Cc1cc(C(=O)Nc2cccc3c2O[C@H](CN(C)S(C)(=O)=O)[C@@H](C)CN([C@@H](C)CO)C3=O)n(C)n1,.,-1,.,.,.
O=C(Nc1ccc2c(c1)OCCO2)c1ccc(Br)s1,-1,.,.,.,-131
FC(F)Oc1ccc(NC(=S)NC23CC4CC(CC(C4)C2)C3)cc1,-1,50*,-33,-53,-23
N#CCn1c2ccccc2c2nc3ccccc3nc21,-1,.,-9,-10,-25
O=C(O)C(=O)/C(=C\c1ccsc1)c1ccc2ccccc2n1,3,56*,-54,-62,-5
Cc1ccc(C2=N/C(=C\N3CCCCC3)C(=O)O2)cc1,2,36,-129,-196,-93
COc1ccc(OC(=O)N2CCOCC2)cc1,0,5,2,-2,-6
O=C(COc1ccccc1)NCC(=O)NC1=NCCS1,1,-2,3,10,-3
CC(=O)Nc1ccc(Nc2nc(-c3cc4ccccc4oc3=O)cs2)cc1,1,90*,-26,-71,-14
CCOC(=O)c1c(C)oc2c1c1c(c3ccccc32)OCN(CCCC(=O)O)C1,4,51*,-69,17,-35
CSc1ccccc1N=Cc1nc(-c2ccccc2)oc1O,1,52*,-30,-13,3
COc1cc(SC)ccc1C(=O)Nc1ncc(C)s1,-4,.,-67,-134,18
C[C@@H]1CN([C@H](C)CO)C(=O)c2cc(-c3cncnc3)cnc2O[C@@H]1CN(C)C(=O)Cc1cccnc1,.,-6,.,.,.
CC(=O)c1c(NC(=O)c2ccccc2)[nH]c(-c2ccccc2)nc1=S,-4,.,-10,-18,0
Nc1c(C(=O)N/N=C/c2ccccc2)cnn1-c1ccccc1,6,48*,-97,-125,-82
N#CCc1ccc(OC(=O)c2cccnc2Cl)cc1,6,60*,-82,-1,-9
SMILES,SMARCA2 act,esBAF inh,Jurkat NFkB inh,697 NFkB inh,Gli-Sufu block
O=C(N/N=C/c1ccc2cccnc2c1)c1nc2ccccc2c(=O)[nH]1,5,46*,-16,-32,-26
O=C(c1ccc(-c2ccccc2Cl)o1)N1CCCCCCC1,3,54*,.,.,-53
Cc1ccc2c(c1)N(CC(=O)NCCCN1C(C)CCCC1C)C(=O)c1cccnc1O2 (configuration not stated),7,-6,-3,6,-2
C[C@@H]1CN([C@H](C)CO)C(=O)c2cc(NC(=O)C3CCCCC3)ccc2O[C@@H]1CN(C)S(C)(=O)=O,.,-2,.,.,.
N#C/C(=C1/CCCCCN1)c1nc2ccccc2[nH]1,4,50*,-49,-61,-61
CN1CCN(C(=S)c2ccc(-c3cccc([N+](=O)[O-])c3)o2)CC1,7.9*,.,-103,-88,-49
Cc1ccc(NC(=O)CN(C)S(=O)(=O)c2cccs2)cc1F,3,51*,-32,-50,-17
CC(C)C(=O)Nc1ccc2c(c1)C(=O)N(C)[C@H]1CC[C@@H](CC(=O)NC3CCCC3)O[C@@H]1CO2,.,3,.,.,.
COc1cccc(Nc2nc(-c3sc(NC(=O)c4ccccc4)nc3C)cs2)c1,3,52*,-12,-31,6
